Data as given in the supplement of paper PMC10849652.
Targets with a hit are over-represented here; the source holds about 7,900 in all. About 0.6% of all pairs of compound and target were hits.

Each target was assayed with CC1=C2C(=CC=C1)N=C(N(C2=O)C3=CC=CC=C3C)CN4C=NC5=C(N=CN=C54)N (assay: log2 fold change, soluble protein after heating vs DMSO (PISA); higher = thermal stabilisation; K562 cells, 10 uM, 30 min; active = over 0.2 and 3.5 SD of the protein, either way, in both replicates (recomputed)).
In short: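 K562 cells at 2×10^6 cells/mL were treated with 10 μM compound for 30 min. Aliquots were heated for 3 min across 48°C-58°C, pooled, and extracted in PBS with 0.5% NP-40 at 4°C; soluble protein was the supernatant after 21,000xg for 90 min. Soluble protein was quantified by TMTpro 16plex LC-MS/MS with channel sums equalised, and reported as log2 fold change in thermal stability against DMSO controls, with values from duplicates.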

UniProt O00506, sequence (O00506 whole entry, looked up): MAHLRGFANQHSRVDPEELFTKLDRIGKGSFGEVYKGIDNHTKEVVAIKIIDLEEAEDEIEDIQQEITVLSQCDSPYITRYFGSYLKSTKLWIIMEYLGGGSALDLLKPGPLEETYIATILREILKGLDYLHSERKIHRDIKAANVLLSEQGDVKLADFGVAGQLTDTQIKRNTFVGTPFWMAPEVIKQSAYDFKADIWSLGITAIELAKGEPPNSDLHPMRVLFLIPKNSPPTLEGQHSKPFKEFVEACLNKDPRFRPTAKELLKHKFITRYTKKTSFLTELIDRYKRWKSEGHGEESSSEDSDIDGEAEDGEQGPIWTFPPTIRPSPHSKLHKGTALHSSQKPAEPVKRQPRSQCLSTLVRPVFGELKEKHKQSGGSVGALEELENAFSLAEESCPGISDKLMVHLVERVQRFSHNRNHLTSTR
UniProt P35610, sequence (P35610 whole entry, looked up): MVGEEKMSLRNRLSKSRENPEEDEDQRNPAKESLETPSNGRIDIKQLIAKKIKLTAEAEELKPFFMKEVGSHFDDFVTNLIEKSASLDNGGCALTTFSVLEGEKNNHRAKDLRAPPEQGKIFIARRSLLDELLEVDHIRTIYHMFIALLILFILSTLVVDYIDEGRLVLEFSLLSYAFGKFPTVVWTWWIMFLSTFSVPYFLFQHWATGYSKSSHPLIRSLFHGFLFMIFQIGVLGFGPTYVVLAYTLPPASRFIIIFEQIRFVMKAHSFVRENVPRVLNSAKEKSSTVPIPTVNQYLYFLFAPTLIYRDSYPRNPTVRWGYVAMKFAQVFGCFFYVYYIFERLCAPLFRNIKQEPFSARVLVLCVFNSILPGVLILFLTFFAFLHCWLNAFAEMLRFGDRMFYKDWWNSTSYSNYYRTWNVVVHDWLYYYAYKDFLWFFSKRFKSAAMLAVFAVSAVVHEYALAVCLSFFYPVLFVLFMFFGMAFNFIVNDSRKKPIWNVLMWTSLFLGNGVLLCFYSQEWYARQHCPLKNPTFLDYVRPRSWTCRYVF
UniProt O75494, sequence (O75494 whole entry, looked up): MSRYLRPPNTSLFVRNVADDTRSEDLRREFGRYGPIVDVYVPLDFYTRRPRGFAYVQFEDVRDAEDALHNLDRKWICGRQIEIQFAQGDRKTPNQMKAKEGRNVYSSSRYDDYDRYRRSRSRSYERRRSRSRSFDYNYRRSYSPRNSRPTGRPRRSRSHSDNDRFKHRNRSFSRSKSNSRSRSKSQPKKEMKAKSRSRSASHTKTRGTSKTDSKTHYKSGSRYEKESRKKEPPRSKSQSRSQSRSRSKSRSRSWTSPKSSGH
UniProt Q96JI7, sequence (Q96JI7 whole entry, looked up): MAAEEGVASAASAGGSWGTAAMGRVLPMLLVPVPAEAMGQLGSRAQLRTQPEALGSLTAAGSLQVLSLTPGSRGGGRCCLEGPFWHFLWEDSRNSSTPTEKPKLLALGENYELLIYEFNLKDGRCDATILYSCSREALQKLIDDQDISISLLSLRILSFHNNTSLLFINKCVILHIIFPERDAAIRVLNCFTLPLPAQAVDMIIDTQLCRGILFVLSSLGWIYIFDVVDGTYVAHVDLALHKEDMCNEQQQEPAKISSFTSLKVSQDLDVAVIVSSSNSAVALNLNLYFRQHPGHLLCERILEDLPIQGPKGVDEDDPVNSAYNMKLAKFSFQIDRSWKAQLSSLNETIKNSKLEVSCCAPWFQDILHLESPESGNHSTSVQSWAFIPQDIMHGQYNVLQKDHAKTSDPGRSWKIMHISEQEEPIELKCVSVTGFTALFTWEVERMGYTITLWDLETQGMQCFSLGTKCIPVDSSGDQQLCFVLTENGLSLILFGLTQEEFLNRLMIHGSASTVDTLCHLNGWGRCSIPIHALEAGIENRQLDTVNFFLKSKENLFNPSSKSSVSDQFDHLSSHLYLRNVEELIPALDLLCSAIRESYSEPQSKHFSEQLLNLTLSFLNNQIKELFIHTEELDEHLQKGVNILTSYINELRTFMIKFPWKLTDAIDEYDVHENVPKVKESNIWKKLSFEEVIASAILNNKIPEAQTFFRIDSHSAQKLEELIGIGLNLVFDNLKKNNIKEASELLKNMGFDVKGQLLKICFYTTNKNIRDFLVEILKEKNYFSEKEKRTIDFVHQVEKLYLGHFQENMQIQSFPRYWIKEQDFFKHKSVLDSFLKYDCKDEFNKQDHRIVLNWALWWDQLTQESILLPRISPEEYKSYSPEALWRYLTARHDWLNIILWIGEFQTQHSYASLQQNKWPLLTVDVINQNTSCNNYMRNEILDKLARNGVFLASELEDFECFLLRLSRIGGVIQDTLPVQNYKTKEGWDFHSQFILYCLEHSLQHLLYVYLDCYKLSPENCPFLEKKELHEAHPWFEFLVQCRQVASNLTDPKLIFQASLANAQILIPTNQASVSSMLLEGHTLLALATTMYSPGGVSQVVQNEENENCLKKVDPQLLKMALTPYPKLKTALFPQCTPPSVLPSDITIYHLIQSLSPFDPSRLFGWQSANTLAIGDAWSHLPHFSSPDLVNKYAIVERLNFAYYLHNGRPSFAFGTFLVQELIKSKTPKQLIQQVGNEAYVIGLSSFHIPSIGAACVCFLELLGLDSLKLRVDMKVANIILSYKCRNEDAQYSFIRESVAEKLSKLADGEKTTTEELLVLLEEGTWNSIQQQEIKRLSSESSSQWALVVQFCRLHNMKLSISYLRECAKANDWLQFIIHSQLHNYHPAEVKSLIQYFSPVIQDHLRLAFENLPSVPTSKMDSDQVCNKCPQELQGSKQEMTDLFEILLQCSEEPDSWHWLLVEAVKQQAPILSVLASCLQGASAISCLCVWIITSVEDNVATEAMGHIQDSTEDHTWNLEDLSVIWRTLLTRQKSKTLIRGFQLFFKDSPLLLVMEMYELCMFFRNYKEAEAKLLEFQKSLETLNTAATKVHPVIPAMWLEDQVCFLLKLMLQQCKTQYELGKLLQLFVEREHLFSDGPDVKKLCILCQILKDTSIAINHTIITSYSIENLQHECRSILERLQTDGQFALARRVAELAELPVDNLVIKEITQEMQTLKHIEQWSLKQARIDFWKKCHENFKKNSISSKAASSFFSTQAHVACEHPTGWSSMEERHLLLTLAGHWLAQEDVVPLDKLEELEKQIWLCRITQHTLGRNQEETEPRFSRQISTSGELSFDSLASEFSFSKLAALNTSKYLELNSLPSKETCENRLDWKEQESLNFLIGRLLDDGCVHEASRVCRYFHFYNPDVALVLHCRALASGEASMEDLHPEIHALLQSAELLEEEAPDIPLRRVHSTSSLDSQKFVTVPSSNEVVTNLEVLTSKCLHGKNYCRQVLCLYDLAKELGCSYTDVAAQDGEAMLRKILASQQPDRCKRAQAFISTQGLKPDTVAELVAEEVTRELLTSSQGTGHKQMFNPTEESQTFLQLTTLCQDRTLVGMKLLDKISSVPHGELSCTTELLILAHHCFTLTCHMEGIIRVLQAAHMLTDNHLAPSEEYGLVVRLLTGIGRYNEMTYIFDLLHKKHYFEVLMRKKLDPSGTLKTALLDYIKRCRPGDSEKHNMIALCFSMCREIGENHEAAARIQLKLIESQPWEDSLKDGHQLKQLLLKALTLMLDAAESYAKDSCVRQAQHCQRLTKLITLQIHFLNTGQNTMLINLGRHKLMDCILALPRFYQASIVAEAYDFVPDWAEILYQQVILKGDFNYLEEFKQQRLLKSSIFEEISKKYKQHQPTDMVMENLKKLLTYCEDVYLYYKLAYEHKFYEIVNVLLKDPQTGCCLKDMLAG
UniProt Q9Y2W1, sequence (Q9Y2W1 whole entry, looked up): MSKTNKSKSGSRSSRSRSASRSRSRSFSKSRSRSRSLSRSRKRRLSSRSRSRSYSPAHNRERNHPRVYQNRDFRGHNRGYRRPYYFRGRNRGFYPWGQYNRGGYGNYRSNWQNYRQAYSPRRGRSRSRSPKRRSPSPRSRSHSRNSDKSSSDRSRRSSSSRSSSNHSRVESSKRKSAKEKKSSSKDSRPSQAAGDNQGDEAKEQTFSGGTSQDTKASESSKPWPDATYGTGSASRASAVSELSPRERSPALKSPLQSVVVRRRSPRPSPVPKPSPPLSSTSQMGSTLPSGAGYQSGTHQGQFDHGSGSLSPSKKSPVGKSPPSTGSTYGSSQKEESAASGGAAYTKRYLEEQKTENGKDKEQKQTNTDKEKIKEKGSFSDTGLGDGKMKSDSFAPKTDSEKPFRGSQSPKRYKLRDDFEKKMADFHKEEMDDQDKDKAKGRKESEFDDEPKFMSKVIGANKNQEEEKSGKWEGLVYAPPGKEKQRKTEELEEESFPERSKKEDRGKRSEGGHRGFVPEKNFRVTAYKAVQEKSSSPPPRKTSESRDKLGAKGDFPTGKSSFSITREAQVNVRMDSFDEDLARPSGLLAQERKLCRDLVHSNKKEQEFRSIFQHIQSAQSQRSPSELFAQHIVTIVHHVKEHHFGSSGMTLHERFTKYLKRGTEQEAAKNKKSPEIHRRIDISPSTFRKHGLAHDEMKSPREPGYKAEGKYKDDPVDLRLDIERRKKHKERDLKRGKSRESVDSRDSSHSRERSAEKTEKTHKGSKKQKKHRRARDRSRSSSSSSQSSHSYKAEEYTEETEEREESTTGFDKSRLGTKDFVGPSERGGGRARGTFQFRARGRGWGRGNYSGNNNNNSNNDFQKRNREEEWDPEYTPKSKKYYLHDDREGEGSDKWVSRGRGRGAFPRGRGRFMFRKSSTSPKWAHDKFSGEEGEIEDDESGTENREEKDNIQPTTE
UniProt Q9H4I9, sequence (Q9H4I9 whole entry, looked up): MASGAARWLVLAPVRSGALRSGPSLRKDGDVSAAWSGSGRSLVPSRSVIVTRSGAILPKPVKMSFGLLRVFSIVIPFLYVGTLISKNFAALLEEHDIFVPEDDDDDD
UniProt O75663, sequence (O75663 whole entry, looked up): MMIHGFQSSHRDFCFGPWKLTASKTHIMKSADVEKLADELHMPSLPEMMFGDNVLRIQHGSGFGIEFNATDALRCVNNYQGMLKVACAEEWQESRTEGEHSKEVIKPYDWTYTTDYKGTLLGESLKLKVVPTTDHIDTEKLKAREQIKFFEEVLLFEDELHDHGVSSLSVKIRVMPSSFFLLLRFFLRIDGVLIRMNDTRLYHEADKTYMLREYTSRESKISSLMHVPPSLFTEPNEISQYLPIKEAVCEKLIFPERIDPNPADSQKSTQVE

Target | log2 fold change
SRPRA (UniProt P08240) | 0.031 (inactive)
SSB (UniProt P05455) | 0.014 (inactive)
TBCD (UniProt Q9BTW9) | 0.101 (inactive)
TIPRL (UniProt O75663) | 0.083 (inactive)
STAT5B (UniProt P51692) | 0.05 (inactive)
SOAT1 (UniProt P35610) | 0.071 (inactive)
SPG11 (UniProt Q96JI7) | 0.444 (inactive)
STK25 (UniProt O00506) | 0.015 (inactive)
TAX1BP1 (UniProt Q86VP1) | 0.042 (inactive)
THRAP3 (UniProt Q9Y2W1) | -0.072 (inactive)
SYNE1 (UniProt Q8NF91) | 0.223 (inactive)
SPECC1 (UniProt Q5M775) | 0.105 (inactive)
SLC38A7 (UniProt Q9NVC3) | -0.004 (inactive)
STK38 (UniProt Q15208) | 0.055 (inactive)
SLIRP (UniProt Q9GZT3) | 0.01 (inactive)
SRSF10 (UniProt O75494) | -0.187 (inactive)
SMDT1 (UniProt Q9H4I9) | -0.081 (inactive)
SUPT5H (UniProt O00267) | 0.106 (inactive)
TJP2 isoform 7 (UniProt Q9UDY2) | 0.081 (inactive)
TBK1 (UniProt Q9UHD2) | 0.041 (inactive)
SSRP1 (UniProt Q08945) | 0.087 (inactive)
TATDN2 (UniProt Q93075) | -0.037 (inactive)
SNX2 (UniProt O60749) | 0.066 (inactive)
SPIRE1 (UniProt Q08AE8) | 0.196 (inactive)
